Laboratory results taken from PubChem BioAssay.
Calls of active or inactive are those of the source.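 How the source made its calls, unless noted: active means inhibition at or above 50% at 10 µM; inactive means inhibition below 50%.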

Tests used:
[1] = inhibitors of TNFa-induced NFkB p65 translocation, primary screen, imaging, HUVEC, MLSMR starter and 10KST1 sets (AID 438;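 active means inhibition above 20% together with a positive visual image hit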;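 further: compound added about 3h40 before a 20 min TNFalpha stimulation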;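 on inhibition: signal is the nuclear over cytoplasmic p65 intensity ratio per well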); conditions: HUVEC TNFa-induced p65 nuclear translocation; cell count: measured here: nuclei count (cytotoxicity indicator), at 2.08 µM; inhibition: at 2 µM, stronger effect = higher value, 0% TNFa-plus-vehicle, 100% no-TNFa wells
[2] = inhibitors of mutant huntingtin aggregation, primary screen, imaging, exon1htt(103Q)mCFP cells, high-content imaging (AID 483;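 active means visual image review flags a hit and inhibition of aggregation exceeds 20%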;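 further: compound exposure lasted 3 days before fixation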;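 on nuclei count: percent of the per-plate median nuclei count of sample wells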); conditions: exon1htt(103Q)mCFP cell line, aggregate imaging, at 2 µM; inhibition of aggregation: stronger effect = higher value; nuclei count: measured here: cell count, toxicity
[3] = inhibitors of E-selectin induction by TNFa, primary screen, imaging, HUVEC, immunofluorescence, MLSMR starter and 10KST1 sets (AID 487;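 active means visually confirmed hit in the image check and inhibition above 20%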;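 on inhibition: signal is fraction of cell area covered by stained E-selectin grains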;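 on nuclei count: 100% = median nuclei count of all wells on the same plate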); conditions: HUVEC TNFalpha-induced E-selectin immunofluorescence imaging, at 2 µM; inhibition: stronger effect = higher value; nuclei count: measured here: cell number, toxicity
[4] = molecular target: Voltage-gated potassium channel subunit beta-2 (Rattus norvegicus) (UniProt P62483); assay: KvBeta enzyme negative modulators, primary screen, biochemical, NADPH fluorescence (AID 622;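 active means fluorescence slope higher than the sample average by over 3 SD, cut at about -0.22 in these data, passing the limit was not always enough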;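 further: slope of raw intensity against log time taken from 70 to 1610 s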); conditions: recombinant KvBeta, 4-cyanobenzaldehyde reduction, at 10 µM, stronger effect = higher value
Chain of Voltage-gated potassium channel subunit beta-2 (Rattus norvegicus) (P62483 whole entry, looked up): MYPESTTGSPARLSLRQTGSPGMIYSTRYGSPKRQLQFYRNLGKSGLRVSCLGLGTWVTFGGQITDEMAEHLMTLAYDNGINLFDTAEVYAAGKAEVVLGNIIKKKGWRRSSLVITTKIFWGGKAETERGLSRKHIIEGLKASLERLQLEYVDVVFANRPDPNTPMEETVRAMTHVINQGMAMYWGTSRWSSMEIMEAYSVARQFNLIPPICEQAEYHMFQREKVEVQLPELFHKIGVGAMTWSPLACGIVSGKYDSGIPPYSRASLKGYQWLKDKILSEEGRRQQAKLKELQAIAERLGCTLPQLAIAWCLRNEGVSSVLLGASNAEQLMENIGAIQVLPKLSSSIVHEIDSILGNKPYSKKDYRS

[5] = molecular target: Voltage-gated potassium channel subunit beta-2 (Rattus norvegicus) (UniProt P62483); assay: KvBeta positive modulators, primary screen, biochemical, NADPH fluorescence (AID 623;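 active means NADPH fluorescence slope more negative than the mean of all samples by about 3 SD, 99.7% confidence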;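 further: fluorescence intensity change per second fitted from 20 to 320 s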); conditions: Recombinant KvBeta, NADPH fluorescence decrease slope, 10 min; at 10 µM; stronger effect = lower value
[6] = molecular target: Alpha-2C adrenergic receptor (Homo sapiens) (UniProt P18825); assay: modulators of alpha2C/GIRK thallium flux, primary screen, cell-based, HEK293 alpha2C/GIRK1/2 (AID 624;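 active means fluorescence slope after compound addition differing from the mean of all screened samples at 99.7% confidence, in either direction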;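 further: slope of fluorescence ratio to pre-addition baseline per second over 15 to 24 s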); conditions: thallium flux BTC fluorescence, at 10 µM, actives lie on both sides
Chain of Alpha-2C adrenergic receptor (Homo sapiens) (P18825 whole entry, looked up): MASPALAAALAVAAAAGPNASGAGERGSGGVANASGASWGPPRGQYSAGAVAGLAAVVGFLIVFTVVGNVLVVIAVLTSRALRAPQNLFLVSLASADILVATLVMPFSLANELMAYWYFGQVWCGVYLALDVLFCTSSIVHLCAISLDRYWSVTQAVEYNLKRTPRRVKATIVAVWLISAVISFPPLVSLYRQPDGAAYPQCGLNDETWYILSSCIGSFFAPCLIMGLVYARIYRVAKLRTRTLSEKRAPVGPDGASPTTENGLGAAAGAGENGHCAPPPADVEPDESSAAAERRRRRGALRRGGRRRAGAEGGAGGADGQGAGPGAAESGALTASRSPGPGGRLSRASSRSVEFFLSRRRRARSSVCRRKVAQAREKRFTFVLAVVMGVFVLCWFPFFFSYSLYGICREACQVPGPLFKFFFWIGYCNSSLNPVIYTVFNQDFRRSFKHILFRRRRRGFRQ

[7] = inhibitors of Sendai virus-induced IRF3 signaling, primary screen, TLR/RLR signaling modifier project, cell-based, Sendai virus stimulus, luciferase, 10K MLSCN set (AID 602276); conditions: HEK293 RL24 IRF3 luciferase reporter, at 10 µM, stronger effect = higher value;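 further: firefly luciferase from ISG56 promoter only with Renilla not read in this screen; 0% = Sendai virus plus DMSO and 100% = medium plus DMSO without virus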
[8] = inhibitors of poly I:C-induced TLR3 signaling, primary screen, cell-based, poly I:C stimulus, luciferase, 10K MLSCN set (AID 602277;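 active means inhibition of the reporter signal at or above 50%; inactive means inhibition below 50%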); conditions: HEK293-TLR3 RL24 IRF3 luciferase reporter, at 10 µM, stronger effect = higher value

Row | Compound | cell count [1] | inhibition [1] | inhibition of aggregation [2] | nuclei count [2] [%] | inhibition [3] | nuclei count [3] [%] | fluorescence slope [4] | NADPH fluorescence slope [5] | slope [6] | inhibition [7] | inhibition [8]
1 | Cc1ccccc1-n1nc(C)c2cc(C(=O)NCc3cccnc3)sc21 | 374 | -1.1% (inactive) | -18.9% (inactive) | 116 | -51.5% (inactive) | 113 | -0.493 (inactive) | -6.5e-05 (inactive) | 0.0199 (active) | 10.7% (inactive) | 44.3% (inactive)
2 | CCOC(=O)N1CCC(c2cc(=O)n3[nH]c(C)c(-c4ccc(F)cc4)c3n2)CC1 | 743 | -13.4% (inactive) | -25.8% (inactive) | 120 | -82.2% (inactive) | 119 | -0.589 (inactive) | 1.5e-07 (inactive) | 0.00863 (inactive) | 11.5% (inactive) | 31% (inactive)
3 | Cc1ccc(CCNC(=O)C2CCCN2S(=O)(=O)c2ccc3c(c2)CCC(=O)N3)cc1 (centres undefined) | 702 | -4.8% (inactive) | -29.3% (inactive) | 102 | -35% (inactive) | 121 | -0.547 (inactive) | -1e-05 (inactive) | 0.0066 (inactive) | -15.7% (inactive) | 0.529% (inactive)
4 | CCc1c(C(=O)NCCc2ccc(OC)c(OC)c2)[nH]c(C)c1C(C)=O | 274 | 2.4% (inactive) | -21.3% (inactive) | 107 | 5.2% (inactive) | 93.4 | -0.34 (inactive) | -1.2e-05 (inactive) | 0.00669 (inactive) | 17.6% (inactive) | 16.1% (inactive)
5 | Cn1c(NC(=O)c2ccccc2NC(=O)C(C)(C)C)nc2ccccc21 | 704 | -3.2% (inactive) | 11.9% (inactive) | 98.3 | -10.7% (inactive) | 126 | -0.163 (active) | 5.8e-06 (inactive) | 0.00774 (inactive) | 1.78% (inactive) | -25.9% (inactive)
6 | C=CCOc1ccccc1/C=c1\sc2nc(=O)c(C)nn2c1=O | 704 | -11.1% (inactive) | 7.5% (inactive) | 100 | -31.3% (inactive) | 106 | -0.362 (inactive) | 1.8e-05 (inactive) | 0.0042 (inactive) | 15.6% (inactive) | 26.5% (inactive)
7 | COc1cccc(Nc2cc(C)nc3ccccc23)c1 | 259 | 2.1% (inactive) | 11.8% (inactive) | 78.5 | -1% (inactive) | 105 | -0.412 (inactive) | -6.3e-06 (inactive) | 0.00478 (inactive) | -11.6% (inactive) | 99.5% (active)
8 | CCOC(=O)N1CCC(Nc2nc3ccccc3n3cnnc23)CC1 | 501 | -6.9% (inactive) | -21.2% (inactive) | 59.5 | -35.1% (inactive) | 117 | -0.581 (inactive) | -8.8e-06 (inactive) | 0.00645 (inactive) | 7.19% (inactive) | 18.1% (inactive)
9 | CCOC(=O)c1ccc(Oc2nc(SC)nc(N(C)C)n2)cc1 | 467 | 5.5% (inactive) | -5.2% (inactive) | 110 | -308% (inactive) | 133 | -0.34 (inactive) | 7.8e-06 (inactive) | 0.00652 (inactive) | 3.96% (inactive) | 4.44% (inactive)
10 | CN1CCN(Cc2nc3c(c(=O)n(C)c(=O)n3C)n2Cc2ccccc2Cl)CC1 | 746 | -15.7% (inactive) | 4.7% (inactive) | 100 | -14.4% (inactive) | 105 | -0.409 (inactive) | -2e-05 (inactive) | 0.00482 (inactive) | 4.15% (inactive) | 45.1% (inactive)
11 | Cn1c(NC(=O)c2cccc(Cn3cc(Cl)cn3)c2)nc2ccccc21 | 778 | -2.9% (inactive) | -32.7% (inactive) | 104 | -61.1% (inactive) | 113 | -0.548 (inactive) | -1.6e-05 (inactive) | 0.00464 (inactive) | -25.1% (inactive) | -112% (inactive)
12 | O=S1(=O)C=C(Oc2ccc(F)cc2)c2ccccc21 | 377 | -2.7% (inactive) | -8.6% (inactive) | 108 | -0.9% (inactive) | 111 | -0.321 (inactive) | -7.4e-05 (inactive) | 0.00496 (inactive) | 5.55% (inactive) | 7.32% (inactive)
13 | CCNc1ccc(C(=O)OCC)cc1NC(=O)c1cc(S(=O)(=O)N2CCOCC2)ccc1C | 772 | 7.3% (inactive) | 31.2% (inactive) | 93.3 | -81.9% (inactive) | 114 | -0.551 (inactive) | 4.9e-05 (inactive) | 0.00574 (inactive) | -4.65% (inactive) | -25.5% (inactive)
14 | CCOC(=O)C1CCN(c2c(N(C)Cc3ccco3)c(=O)c2=O)CC1 | 789 | 0.9% (inactive) | 3.8% (inactive) | 103 | -33.1% (inactive) | 114 | -0.576 (inactive) | -2.6e-05 (inactive) | 0.00601 (inactive) | 5.07% (inactive) | 22.7% (inactive)
15 | C=C(Cl)COC(=O)[C@H]1C2C=CC(C2)C1C(=O)O (some centres undefined) | 347 | -5% (inactive) | -18.6% (inactive) | 96.9 | -29.7% (inactive) | 124 | -0.435 (inactive) | 5.3e-05 (inactive) | 0.00591 (inactive) | -6.49% (inactive) | 2.25% (inactive)
16 | CSc1ccccc1NC(=O)c1cnc2n(c1=O)CCS2 | 695 | -9.6% (inactive) | -2.5% (inactive) | 111 | -2.6% (inactive) | 112 | -0.401 (inactive) | 1e-05 (inactive) | 0.00535 (inactive) | 5.22% (inactive) | -12.4% (inactive)
17 | COC(=O)CSC1=C(C#N)C(c2ccc(F)cc2)CC(=O)N1 (centres undefined) | 591 | 2.5% (inactive) | -6.5% (inactive) | 91.8 | 0.6% (inactive) | 91 | -0.542 (inactive) | -3.8e-05 (inactive) | 0.00754 (inactive) | 10.2% (inactive) | 19.4% (inactive)
18 | O=C(CS(=O)(=O)c1cn(Cc2ccc(Cl)cc2)c2ccccc12)N1CCCC1 | 654 | -3.9% (inactive) | -11.8% (inactive) | 116 | 13.5% (inactive) | 111 | -0.538 (inactive) | -3.5e-05 (inactive) | 0.00627 (inactive) | 15.4% (inactive) | 34% (inactive)
19 | O=C(O)CCn1c(=O)c2ccccc2c2ccccc2c1=O | 557 | 1% (inactive) | -13.6% (inactive) | 118 | 10.2% (inactive) | 101 | -0.537 (inactive) | 7e-06 (inactive) | 0.00528 (inactive) | -4.94% (inactive) | -9.95% (inactive)
